Source: PubChem BioAssay (NCI)
This is part of a sample that, as a whole, favours compounds with a hit. Of some 83,000 tested, about 20% had one in any assay.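 Growth was measured after 48 h exposure to one concentration of compound in 96-well plates. Values under 10 count as active.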 Activity calls are given as the source filed them.

Assays:
Test in all cases: NCI-60 one-dose screen, 48 h (100 = growth as untreated, 0 = no growth, -100 = all killed)
[1] = system: SK-MEL-2 melanoma; settings: 10 µM unless noted
[2] = system: EKVX NSCLC; settings: 10 µM unless noted
[3] = system: SN12C renal; settings: 10 µM unless noted
[4] = system: UO-31 renal; settings: 10 µM unless noted
[5] = system: TK-10 renal; settings: 10 µM unless noted
[6] = system: ACHN renal; settings: 10 µM unless noted
[7] = system: HL-60(TB) leukemia; settings: 10 µM unless noted
[8] = system: CCRF-CEM leukemia; settings: 10 µM unless noted
[9] = system: MOLT-4 leukemia; settings: 10 µM unless noted
[10] = system: SR leukemia; settings: 10 µM unless noted
[11] = system: OVCAR-8 ovarian; settings: 10 µM unless noted
[12] = system: OVCAR-5 ovarian; settings: 10 µM unless noted
[13] = system: OVCAR-4 ovarian; settings: 10 µM unless noted
[14] = system: IGROV1 ovarian; settings: 10 µM unless noted
[15] = system: OVCAR-3 ovarian; settings: 10 µM unless noted
[16] = system: RPMI-8226 leukemia; settings: 10 µM unless noted
[17] = system: SK-OV-3 ovarian; settings: 10 µM unless noted
[18] = system: A498 renal; settings: 10 µM
[19] = system: HS 578T breast; settings: 10 µM unless noted

Measured: growth

N#CCCNc1ccccc1
active: [7] -10.8%
inactive: [1] 112% | [2] 98% | [3] 111% | [4] 93.6% | [5] 115% | [6] 101% | [8] 80.6% | [9] 79.3% | [10] 77.1% | [11] 114% | [12] 104% | [13] 105% | [14] 119% | [15] 106%

C1CCC([PH+](C2CCCCC2)C2CCCCC2[PH+](C2CCCCC2)C2CCCCC2)CC1.[Au].[CH-]1CCCCC1CC1CCCC[N-]1 (stereo not drawn)
active: [1] -55.7% | [2] -61.9% | [3] -32% | [4] -81.4% | [5] -43.4% | [6] -72.5% | [7] -32.3% | [8] -12.5% | [9] 0.501% | [10] 1.21% | [16] -8.82% | [11] 5.9% | [12] -37.2% | [17] -70.5% | [14] -29.4% | [15] -86.5%

CCOP(=O)(Cc1ccc(C#N)cc1)OCC
inactive: [1] 92.3% | [2] 105% | [3] 97% | [4] 99.2% | [5] 93.4% | [6] 110% | [18] 98% | [8] 99.3% | [9] 94.8% | [10] 89% | [16] 103% | [11] 94.3% | [12] 106% | [13] 104% | [17] 102% | [14] 118% | [15] 110% | [19] 105%

COC(=O)CCc1c[nH]c2ccc(N(CCCl)CCCl)cc12
inactive: [1] 121% | [2] 96.6% | [3] 36.6% | [4] 19.5% | [5] 90% | [6] 12.6% | [18] 84.3% | [7] 17.5% | [9] 23.1% | [10] 12.7% | [16] 86.3% | [11] 56.1% | [12] 80.3% | [13] 79.7% | [17] 66.4% | [14] 65.6% | [15] 80.3%

CCCC(=O)O[C@@H]1C[C@H]2C[C@@H](O[C@@H]3O[C@@H](C)[C@@H](O)[C@@H](O)[C@H]3OC)C[C@@H](C[C@@H](C)/C=C/C=C\C[C@@H]3O[C@@H](C[C@@H]3C)[C@@H](O)C[C@H]3C[C@@]1(O)C(=O)O3)O2
inactive: [1] 57.8% | [2] 22.6% | [3] 58.7% | [4] 34.2% | [5] 29% | [6] 62% | [7] 29.9% | [8] 50.9% | [9] 37.5% | [10] 85.9% | [16] 27.3% | [11] 41.1% | [12] 74.5% | [13] 25.4% | [17] 52.4% | [14] 70.1% | [15] 59.8% | [19] 96.7%

NC(N)=N/N=C\c1c[nH]c2ccc(Br)cc12
inactive: [1] 99.9% | [2] 93.8% | [3] 68.5% | [4] 86.1% | [5] 116% | [6] 95.4% | [18] 89.7% | [7] 93.5% | [8] 78.6% | [9] 79.2% | [16] 80.8% | [11] 83.1% | [12] 91.8% | [13] 97.2% | [17] 97.4% | [14] 101% | [15] 81.4% | [19] 80.6%

COC(=O)C1CCC(NC(=O)c2csc([C@@H](C[C@H](C(C)C)N(C)C(=O)[C@@H](NC(=O)[C@H]3CCCCN3C)C(C)C)OC(C)=O)n2)CC1 (stereo partly drawn)
inactive: [1] 28.6% | [2] 40.8% | [3] 28.7% | [4] 60.8% | [5] 63.1% | [6] 23.8% | [8] 13% | [9] 18.1% | [10] 20.1% | [16] 25.7% | [11] 19.3% | [12] 53% | [13] 45.3% | [17] 20.8% | [14] 28.3% | [19] 42.6%
active: [7] -21.8% | [15] -37.6%

CN(C)C(=O)Oc1ccccc1
inactive: [1] 108% | [2] 104% | [3] 106% | [4] 103% | [5] 107% | [6] 101% | [7] 94.5% | [8] 104% | [9] 110% | [10] 109% | [16] 104% | [11] 102% | [12] 82.4% | [13] 101% | [17] 103% | [14] 108% | [15] 120%

[Au+].[N-]=C=O.c1ccc(CN2[CH-]N(Cc3ccccc3)C(c3ccccc3)=C2c2ccccc2)cc1
inactive: [1] 84.5% | [2] 86.7% | [3] 74% | [4] 74.5% | [5] 104% | [6] 93.2% | [18] 112% | [8] 66.8% | [9] 76.1% | [16] 63.9% | [11] 98.9% | [12] 145% | [13] 79.7% | [14] 81.1% | [15] 82.6%

COC(=O)[C@@H](C)C[C@H](Cc1ccccc1)NC(=O)c1csc([C@@H](C[C@H](C(C)C)N(C)C(=O)[C@H](C)NC(=O)[C@H]2CCCN2C)OC(C)=O)n1
inactive: [1] 43.8% | [2] 69.8% | [3] 64.8% | [4] 71.8% | [5] 82.7% | [6] 68.6% | [18] 53.4% | [8] 18.7% | [9] 42.6% | [10] 14.1% | [11] 58.3% | [12] 110% | [13] 88.9% | [17] 73.2% | [14] 58.1% | [15] 17.9% | [19] 17.6%
active: [16] 9.55%

CC1(C)N=C(N)N=C(N)N1c1cccc(CCCCc2ccc(Cl)c(S(=O)(=O)F)c2)c1
inactive: [1] 52.3% | [2] 51.5% | [3] 30.5% | [4] 92.4% | [5] 55.5% | [6] 87.5% | [18] 86.1% | [7] 18.8% | [8] 28.1% | [9] 38.3% | [16] 45.7% | [11] 19.4% | [12] 49.6% | [17] 72.8% | [15] 47.1% | [19] 83.9%

O=C(O)c1ccc([S-])cc1.[Au+].c1ccc(CN2[CH-]N(Cc3ccccc3)C(c3ccccc3)=C2c2ccccc2)cc1
active: [1] -43.2% | [2] -52.9% | [3] -67.8% | [4] -79.4% | [5] -61.7% | [6] -65.7% | [18] -33.8% | [8] 1.41% | [9] -1.59% | [16] -11% | [11] 1.87% | [12] -14.2% | [17] -5% | [14] -58.6% | [15] -95.2%
inactive: [13] 38.1% | [19] 23.2%

O=C(CC1(O)C(=O)Nc2ccc(Br)cc21)c1ccc(C(=O)NCC2CCC3(CC2)OOC2(CCCCC2)OO3)cc1 (stereo not drawn)
active: [2] -36.4% | [4] -82.4% | [6] -40.8% | [7] -39.2% | [8] -34.4% | [9] -29.4% | [10] -38.7% | [16] -27.4% | [15] 8.92%
inactive: [1] 23.3% | [3] 59.1% | [5] 72.5% | [11] 41.7% | [12] 95.8% | [13] 48.7% | [17] 70.6% | [14] 14.8% | [19] 62.9%

CC(=O)O[C@H](C[C@H](C(C)C)N(C)C(=O)[C@@H](NC(=O)[C@H]1CCCN1C)C(C)C)c1nc(C(=O)N[C@@H](Cc2ccccc2)C[C@H](C)C(=O)O)c(C)s1
active: [18] -2.65% | [8] 8.48% | [10] 8.27% | [17] 6.85% | [15] -22.9%
inactive: [1] 36.5% | [2] 53.7% | [3] 29.2% | [4] 49.3% | [5] 42.4% | [6] 26.7% | [9] 18.9% | [16] 19.8% | [11] 17.9% | [12] 36.1% | [13] 48.2% | [14] 30.2% | [19] 23.8%

O=NN1CCCc2cccc(O)c21
active: [10] 1.91%
inactive: [1] 56.1% | [2] 69.4% | [3] 21.7% | [4] 20.9% | [5] 95.9% | [6] 17.2% | [18] 86.8% | [8] 30.2% | [9] 51.8% | [16] 44.5% | [11] 24% | [12] 115% | [13] 63.7% | [17] 38.8% | [14] 44.4% | [15] 49.6% | [19] 46.3%

CCOC(=O)N[C@H]1CCc2c(Br)c(OC)c(OC)c(OC)c2-c2ccc(SC)c(=O)cc21
inactive: [1] 43.5% | [2] 45.4% | [3] 24.3% | [4] 27.3% | [5] 42.1% | [6] 24.4% | [11] 20.2% | [12] 32.5% | [17] 52.1% | [14] 12.1%
active: [7] -39.9% | [8] 1.82% | [9] 5.92% | [10] -5.77% | [16] -6.15% | [13] 5.73% | [15] -29.4% | [19] -1.62%

CN[C@]1(c2ccccc2Cl)CCCC[C@H]1NCCCN1CCN(C)CC1
inactive: [1] 103% | [2] 92% | [3] 97.4% | [4] 76.3% | [5] 96.4% | [6] 108% | [7] 93.9% | [8] 99.6% | [9] 98.8% | [10] 111% | [16] 97.3% | [11] 97.2% | [12] 104% | [13] 101% | [17] 105% | [14] 103% | [15] 102% | [19] 94.1%
